Measured values from PubChem BioAssay (Tox21).
Records with an inconclusive call do not appear. Active and inactive are the calls of the source. Calls follow the shape of the dose curve; as a rule, active = well fitted cell-killing curve with a large enough effect in the repeat runs; inconclusive = weak or mixed curves, or effect the other way; inactive = flat fitted curve, though single readings scatter.

Assay: cAMP Responsive Elements (CRE) small molecule agonists, cell-based qHTS assay: qHTS cell viability counter screen (AID 2060914); also: nearly all actives have a fitted effect of over 50% in size
Conditions: CRE-bla HEK293T viability, CellTiter-Glo luminescence, 5 h; series mostly up to 92.4 µM; activity change, negative = cytotoxicity: at the top concentration
Summary of the method: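 Cytotoxicity counter screen multiplexed with the CRE-bla reporter assay in HEK 293T cells: 3 h compound exposure at 37 °C, followed by CellTiter-Glo luminescence measured in the same wells.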
% is scaled to controls: 0 for no effect and ±100 for the full control effect; potency is read from the fitted curve at half-maximal effect.

SMILES | Potency | activity change, negative = cytotoxicity
CCCCCCC(C)(C)S | inactive | 
CC(S)C(=O)NCC(=O)O (stereo unspecified) |  | 10.7% [at 42.5 µM] (inactive)
CCn1cc(C(=O)O)c(=O)c2cc(F)c(N3CCNCC3)nc21 |  | 2.77% [at 42.5 µM] (inactive)
CC(C)CC(=O)O |  | -2.12% (inactive)
CCCCCCCCCCCCCCN(C)C |  | -15% [at 18.9 µM] (inactive)
CCN(Cc1cccc(S(=O)(=O)O)c1)c1ccccc1 |  | -5.85% (inactive)
CCC(CO)(CO)COCC(CC)(CO)CO |  | 7.03% (inactive)
Cc1ccc(Nc2c(F)cccc2Cl)c(CC(=O)O)c1 |  | 1.83% [at 42.5 µM] (inactive)
C1=CCC(c2ccccc2)CC1 (stereo unspecified) |  | -1.01% (inactive)
Nc1nnc(-c2ccc([N+](=O)[O-])o2)o1 |  | -8.8% (inactive)
CC(C)=CCNc1ncnc2c1ncn2[C@@H]1O[C@H](CO)[C@@H](O)[C@H]1O |  | -17.5% [at 42.5 µM] (inactive)
CN[C@H]1CC[C@@H](c2ccc(Cl)c(Cl)c2)c2ccccc21 |  | 4.55% [at 42.5 µM] (inactive)
C[CH2][Ge]([Cl])([CH2]C)[CH2]C |  | -7.07% (inactive)
CC(C)C(=O)OCc1ccccc1 |  | -5.8% (inactive)
Cc1c(C(=O)O)cccc1[N+](=O)[O-] |  | -17.3% (inactive)
CC1CC(OC(=O)c2ccccc2O)CC(C)(C)C1 (stereo unspecified) | inactive | 
C[C@@H]1C[C@H]2O[C@@]3(O[C@@H]2C(C)(C)O)[C@H](O)[C@@]2(C)[C@@H]4CC[C@H]5C(C)(C)[C@@H](O[C@@H]6OC[C@@H](O)[C@H](O)[C@H]6O)CC[C@@]56C[C@@]46CC[C@]2(C)[C@@H]13 |  | 2.88% [at 42.5 µM] (inactive)
OCC1(CO)COCOC1 |  | 14.5% (inactive)
CCc1ccc(O)c(OC)c1 |  | -0.772% (inactive)
CCCCCCCCCCCCOCCOCCOCCOCCOCCOCCOCCOCCOCCO | 29.8 µM (active) | 
CC(=O)c1ccc2ccc3ccccc3c2c1 |  | -25% (inactive)
